Assay results: the supplement of paper PMC10981050
Where “and” joins values, the source holds several entries; their conditions need not be identical. Equal values may be shown once. Where a name gives a salt, the structure may show the parent alone.

Tests used:
Assay in all cases: cell viability relative to vehicle control; higher = less cytotoxic
Conditions in all cases: 10 µM
K562 = system: K562
Outline: (§1)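 Screening covered the Selleck bioactive, kinase and epigenetic probe libraries, less identity-inconsistent compounds, on CRISPR-edited mutant clones and isogenic wild-type clones of four leukaemia lines. Cells, at 2000 per well in 50 µL medium, received a single 10 µM acoustically dispensed dose. After 48 h the supernatant was removed and CellTiter-Glo luminescence was read. Viability was analysed in Genedata Screener as percent of the on-plate vehicle control.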

MARIMO = system: MARIMO
Outline: as §1

MOLM14 = system: MOLM14
Outline: as §1

OCI-AML2 = system: OCI-AML2
Outline: as §1

Row | SMILES | cell viability (K562; SRSF2 genotype: SRSF2 P95H/wt) | cell viability (K562; SRSF2 genotype: SRSF2 wt/wt) [%] | cell viability (MARIMO; SRSF2 genotype: SRSF2 P95H/wt) [%] | cell viability (MARIMO; SRSF2 genotype: SRSF2 wt/wt) [%] | cell viability (MOLM14; SRSF2 genotype: SRSF2 P95H/wt) [%] | cell viability (MOLM14; SRSF2 genotype: SRSF2 wt/wt) [%] | cell viability (OCI-AML2; SRSF2 genotype: P95H/wt) [%] | cell viability (OCI-AML2; SRSF2 genotype: wt/wt) [%]
1 | CO[C@@]12[C@H](COC(N)=O)C3=C(C(=O)C(C)=C(N)C3=O)N1C[C@@H]1N[C@@H]12 [Mitomycin C] | 17.1% and 28% | 21 | 5.24 | 2.95 | 0.73 | 0.37 | 0.41 | 0.98
2 | NCCCCCN [Cadaverine] | 104% and 94% | 99.5 | 100 | 101 | 95.9 | 101 | 97.1 | 97.7
3 | CN(C)Cc1ccc(-c2nc3cccc4c3n2CCNC4=O)cc1 | 108% and 106% | 110 | 76.7 | 78.9 | 65.5 | 34.3 | 55.2 | 67.9
4 | CC(C)c1cccc(O)c(=O)c1 | 87.6% and 88.1% | 83.2 | 79.5 | 70.3 | 93.5 | 96.4 | 59.6 | 59.8
5 | Cc1cc(C)c2c(c1)[C@@H](N(Cc1cc(C(F)(F)F)cc(C(F)(F)F)c1)c1nnn(C)n1)CCCN2C[C@H]1CC[C@H](C(=O)O)CC1 | 89% and 90.3% | 90.1 | 104 | 114 | 95.4 | 98.7 | 101 | 116
6 | CC(=O)OCC(=O)NCCCOc1cccc(CN2CCCCC2)c1 [Roxatidine acetate HCl] | 102% and 97.3% | 96.1 | 93.7 | 103 | 101 | 101 | 92 | 94.8
7 | O=C1Cc2cc(CCN3CCN(c4nsc5ccccc45)CC3)c(Cl)cc2N1 [Ziprasidone hydrochloride] | 87% and 98.6% | 97 | 88.7 | 95.2 | 37.8 | 81.3 | 91.9 | 88.1
8 | CCCCN(Cc1ccc(C(=O)NO)cc1)C(=O)Nc1ccccc1 [Nexturastat A] | 23.9% and 35.1% | 45.5 | 6.74 | 21 | 7.82 | 2.04 | 3.08 | 7.67
9 | COC(=O)N[C@H](C(=O)N1CCC[C@H]1c1nc(-c2ccc3c(c2)O[C@@H](c2ccccc2)n2c-3cc3cc(-c4c[nH]c([C@@H]5CCCN5C(=O)[C@@H](NC(=O)OC)C(C)C)n4)ccc32)c[nH]1)C(C)C [Elbasvir] | 87.7% and 92% | 86.9 | 68.6 | 77.3 | 81.9 | 87.8 | 91 | 88
10 | CC(NC(=O)c1ccccc1/N=C/c1c(O)ccc2ccccc12)c1ccccc1 (stereo not given) [Sirtinol] | 93% and 101% | 103 | 102 | 98.7 | 94.7 | 101 | 103 | 102
11 | O=C(COc1ccc(C(=O)c2ccccc2)cc1)NC1CCN(Cc2ccccc2)CC1 [Adiporon] | 72.4% and 78.1% | 73.9 | 57.4 | 53.5 | 65.2 | 77.2 | 40.5 | 47.3
12 | Cc1ncc(CO)c(CO)c1O [Metadoxine] | 99.4% and 100% | 104 | 98.1 | 103 | 101 | 103 | 101 | 114
13 | COC1C(O)CC(=O)OC(C)CC=CC=CC(OC2CCC(N(C)C)C(C)O2)C(C)CC(CC=O)C1OC1OC(C)C(OC2CC(C)(O)C(O)C(C)O2)C(N(C)C)C1O (stereo not given) [spiramycin] | 93.7% and 96.3% | 108 | 99.4 | 102 | 98 | 103 | 110 | 96.7
14 | CC1(C)[C@@H](O[C@H]2O[C@H](C(=O)O)[C@@H](O)[C@H](O)[C@H]2O[C@@H]2O[C@H](C(=O)O)[C@@H](O)[C@H](O)[C@H]2O)CC[C@]2(C)[C@H]3C(=O)C=C4[C@@H]5C[C@@](C)(C(=O)O)CC[C@]5(C)CC[C@@]4(C)[C@]3(C)CC[C@@H]12 [Ammonium Glycyrrhizinate (AMGZ)] | 101% and 111% | 107 | 107 | 102 | 104 | 106 | 112 | 95.4
15 | CC(C)OC(=O)CCC/C=C\C[C@@H]1[C@@H](/C=C/[C@@H](O)COc2cccc(C(F)(F)F)c2)[C@H](O)C[C@@H]1O [Travoprost] | 67.1% and 66.4% | 65 | 57.9 | 40.1 | 79.1 | 94.4 | 23.5 | 37.8
16 | O=C(CCc1ccc(O)cc1)c1c(O)cc(O)cc1O[C@@H]1O[C@H](CO)[C@@H](O)[C@H](O)[C@H]1O [Phlorizin (Phloridzin)] | 104% and 94.2% | 92.3 | 93 | 102 | 92.2 | 94.8 | 90.1 | 91.7
17 | N#C/C(=C(/N)Sc1ccc(N)cc1)c1ccccc1C(F)(F)F | 85.3% and 90.9% | 85.1 | 54 | 46.4 | 82.4 | 91.5 | 67.7 | 61.3
18 | N=C(N)NC(=N)N1CCOCC1 [Moroxydine HCl] | 99.7% and 100% | 91.8 | 97.6 | 101 | 95.8 | 99.5 | 98.1 | 93.8
19 | Cc1ccc(C(=O)Nc2ccc(CN3CCN(C)CC3)c(C(F)(F)F)c2)cc1C#Cc1cnc2[nH]ncc2c1 [GZD824 Dimesylate] | 0.41% and 0.25% | 0.26 | 0.31 | 0.33 | 0.15 | 0.17 | 0.16 | 0.2
20 | CC(=O)O[C@]1(C)CC[C@@]23C[C@H]1C(C)(C)[C@@H]2CC[C@H]3C [Cedryl acetate] | 102% and 105% | 104 | 103 | 117 | 101 | 106 | 112 | 110

Row | SMILES | cell viability (K562; SRSF2 genotype: SRSF2 P95H/wt) | cell viability (K562; SRSF2 genotype: SRSF2 wt/wt) [%] | cell viability (MARIMO; SRSF2 genotype: SRSF2 P95H/wt) [%] | cell viability (MARIMO; SRSF2 genotype: SRSF2 wt/wt) [%] | cell viability (MOLM14; SRSF2 genotype: SRSF2 P95H/wt) [%] | cell viability (MOLM14; SRSF2 genotype: SRSF2 wt/wt) [%] | cell viability (OCI-AML2; SRSF2 genotype: P95H/wt) [%] | cell viability (OCI-AML2; SRSF2 genotype: wt/wt) [%]
21 | CCOc1cc2ncc(C#N)c(Nc3ccc(OCc4ccccn4)c(Cl)c3)c2cc1NC(=O)/C=C/CN(C)C [Neratinib (HKI-272)] | 68.5% and 66.3% | 62.6 | 42.1 | 41.8 | 54.1 | 53.4 | 13.3 | 36.9
22 | CC(=O)O[C@@H]1C[C@H](O)[C@@]23CO[C@@H](O)[C@]1(C)[C@@H]2C[C@@H](O)[C@]1(C)[C@@H]3C(=O)[C@H](OC(C)=O)[C@@]2(C)[C@H](c3ccoc3)C[C@H]3O[C@]321 [Toosendanin] | 45.5% and 43% | 42.4 | 38.2 | 34.2 | 37.1 | 11.1 | 23.8 | 23.9
23 | Cc1c(Nc2ncccc2C(=O)O)cccc1C(F)(F)F [Flunixin meglumin] | 95.8% and 87.2% | 93.9 | 89.8 | 96.2 | 87.4 | 89.4 | 90.4 | 101
24 | COc1ccc2[nH]cc(/C=C3\C(=O)Nc4ccc(NC(=O)CCN5CCCCC5)cc43)c2c1 | 7.59% and 11% | 8.26 | 37.9 | 33.6 | 0.75 | 0.77 | 0.4 | 0.72
25 | CCCN(CCC)S(=O)(=O)c1ccc(C(=O)O)cc1 [Probenecid (Benemid)] | 99.3% and 88.4% | 91 | 92.1 | 101 | 96.4 | 97 | 96.2 | 88.9
26 | Cc1ccc(-n2nc(C(C)(C)C)cc2NC(=O)NCc2cc(F)ccc2Oc2ccc3c(cnn3CCO)c2)cc1 [Pexmetinib (ARRY-614)] | 17.1% and 26.4% | 23.6 | 68 | 69.4 | 32.8 | 25.9 | 50 | 54.4
27 | O=C(NO)c1cccc(C(=O)NCCc2ccccc2)c1 | 91% and 97.1% | 101 | 91.9 | 86.8 | 89.6 | 94.3 | 90.7 | 93.3
28 | CC(C)(C)c1[nH]cnc1/C=c1\[nH]c(=O)/c(=C/c2ccccc2)[nH]c1=O [NPI-2358 (Plinabulin)] | 10.3% and 31% | 31.4 | 7.45 | 11 | 1.68 | 1.52 | 2.13 | 5.45
29 | O=S1(=O)CCN(CN2CCS(=O)(=O)NC2)CN1 [Taurolidine] | 98.7% and 105% | 108 | 104 | 111 | 103 | 105 | 123 | 97.5
30 | CCCOC(=O)c1ccc(O)cc1 [Propylparaben] | 96.5% and 97.2% | 101 | 91.3 | 107 | 98.9 | 105 | 95.6 | 90.1
31 | CC1(C)S[C@@H]2[C@H](NC(=O)C(c3ccccc3)S(=O)(=O)O)C(=O)N2[C@H]1C(=O)O (stereo not given in full) [Sulbenicillin Sodium] | 109% and 103% | 97.7 | 104 | 113 | 97.7 | 105 | 90.7 | 99.3
32 | CC(C)(O)CNc1ncc(-c2ccnc(Nc3ccnc(Cl)c3)n2)c(CC2CC2)n1 | 41.9% and 40.5% | 36.9 | 39.5 | 41.2 | 8.93 | 9.79 | 5.49 | 12.8
33 | CC1CCC2(OC1)OC1CC3C4CCC5CC(OC6OC(CO)C(O)C(O)C6OC6OC(CO)C(O)C(O)C6O)CCC5(C)C4CCC3(C)C1C2C (stereo not given) [Timosaponin A3] | 7.72% and 10% | 28.3 | 3.39 | 3.93 | 1.66 | 0.73 | 0.43 | 0.73
34 | Fc1ccc([C@@H]2CCNC[C@H]2COc2ccc3c(c2)OCO3)cc1 [Paroxetine mesylate] | 34.1% and 53.1% | 49.5 | 39 | 35.6 | 33.4 | 38.1 | 28.7 | 39.2
35 | Oc1ccc2c(c1)OC[C@H]1c3cc4c(cc3O[C@@H]21)OCO4 [Maackiain] | 82.8% and 87.4% | 79.4 | 80 | 83.8 | 90.7 | 85.4 | 82.3 | 84.6
36 | CSc1cccc(Nc2ncc3cc(-c4c(Cl)cccc4Cl)c(=O)n(C)c3n2)c1 | 6.76% and 14.3% | 9.82 | 34.3 | 65.4 | 26.6 | 31.6 | 12.8 | 20.9
37 | O=C1C(N(CO)C(=O)NCO)N(CO)C(=O)N1CO (stereo not given) [Diazolidinyl urea] | 96.3% and 98.6% | 106 | 98.9 | 98.3 | 93.8 | 104 | 111 | 129
38 | CC1OC(OC2C(OC3CCC4(C)C(CCC5(C)C4CC=C4C6CC(C)(C)CCC6(C(=O)OC6OC(COC7OC(CO)C(O)C(O)C7O)C(O)C(O)C6O)CCC45C)C3(C)CO)OCC(O)C2O)C(O)C(O)C1O (stereo not given) [Dipsacoside B] | 101% and 103% | 104 | 97.5 | 98.2 | 106 | 98.3 | 101 | 103
39 | Nc1ncnc2c1ncn2[C@@H]1O[C@H](CO)[C@@H](O)[C@H]1O [Adenosine (Adenocard)] | 113% and 107% | 108 | 104 | 98.5 | 104 | 114 | 102 | 106
40 | C=C[C@@]1(C)CC(=O)[C@]2(O)[C@@]3(C)[C@@H](O)CCC(C)(C)[C@@H]3[C@H](O)[C@H](OC(C)=O)[C@@]2(C)O1 [Forskolin] | 96.8% and 104% | 94 | 99 | 88.6 | 92.6 | 101 | 105 | 96.1
